The nature of assay [1]: qHTS profiling of the MIPE4 collection as inhibitors of Plasmodium falciparum (DD2) proliferation (AID 743345; call rule not given here). Particulars: P. falciparum Dd2 in erythrocytes, SYBR Green DNA, 72 h; at 28.5 µM (top of the series) unless noted. The essentials: (§1)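 Erythrocytes infected with P. falciparum (0.3% parasitemia, 2.5% hematocrit) incubated with compounds 72 h at 37 C, 5% CO2. Lysis with saponin/Triton buffer containing SYBR Green I, overnight at room temperature in the dark; DNA fluorescence (485/535 nm) normalised to 0.29 uM artemisinin and DMSO.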
In general terms: qHTS replaces the single test concentration by a dilution series.

Assay [2] is described as follows: qHTS profiling of the MIPE4 collection as inhibitors of Plasmodium falciparum (DD2) proliferation (Rep 2) (AID 743346; call rule not given here). Particulars: P. falciparum Dd2 in erythrocytes, SYBR Green DNA, 72 h; at 28.5 µM (top of the series) unless noted. The gist of the method:
as §1

Assay [3] is described as follows: qHTS profiling of the MIPE4 collection as inhibitors of Plasmodium falciparum (HB3) proliferation (AID 743347; call rule not given here;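 note: plate controls were DMSO vehicle wells for no effect and artemisinin wells for full effect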). Conditions: P. falciparum HB3 in erythrocytes, SYBR Green DNA, 72 h; at 28.5 µM (top of the series) unless noted. The essentials: as §1
Assay [4] can be described thus: High-throughput drug toxicity screening in the BPDCN cell line Cal-1 (AID 1224825; call rule not given here). Particulars: Cal-1 BPDCN cell viability, qHTS; at 45.8 µM (top of the series) unless noted. The essentials: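 500 Cal-1 cells/well, RPMI + glutamine + 10% FBS (phenol red-free); cpd added by pin tool; 48 h, 37C, 5% CO2; CTG 15 min RT, lumi read. Normalised: DMSO 100%, bortezomib 9.2 uM 0%.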

A short description of assay [5]: qHTS assay for measurement of the activity of small molecule inhibitors on Zika virus induced Caspase-3 activity in human iPSC derived neural progenitor cells (hNPCs) (AID 1224857). Note: nearly all actives have a fitted effect of over 65% in size. Note: potency is the fitted concentration of half-maximal effect. The essentials: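 Zika virus (2 FFU/cell) infection of human iPSC-derived NPCs, 6 h, following 1 h compound preincubation. Read-out: Caspase-Glo 3/7 luminescence.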
Assay [6] is described as follows: qHTS assay for measurement of the activity of small molecule inhibitors on Zika virus induced Caspase-3 activity in human astrocytoma cells (AID 1224859).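 Note: plate controls were ZIKV-infected untreated cells for no effect and uninfected cells for full effect.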 The gist of the method: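 Caspase activation in ZIKV-infected SNB-19 cells (2 FFU/cell, 6 h) measured by Caspase-Glo 3/7 luminescence after 30 min RT; compound pre-incubated 1 h; normalised to uninfected and infected controls.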

Assay [7] in a line: qHTS Screen of the MIPE 4.0 Collection Against Ewings Sarcoma (TC71) (AID 1259253). Note: nearly all actives have a fitted effect of over 40% in size. Note: potency is the fitted concentration of half-maximal effect. The gist of the method: (§2)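 CellTiter-Glo luminescence after 48 h compound exposure (titration) gave viability; percent activity used DMSO-treated cells as no inhibition and medium-only wells as full inhibition. Cells grown in RPMI/5% FBS, dosed 4 h post-seeding.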
A short description of assay [8]: qHTS Screen of the MIPE 4.0 Collection Against Ewings Sarcoma (EW8) (AID 1259255).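 For viability: 100% = DMSO-treated cells and 0% = medium-only wells without cells.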 Note: nearly all actives have a fitted effect of over 35% in size. Note: potency is the fitted concentration of half-maximal effect. The essentials:
as §2

Assay [9] is described as follows: qHTS Screen of the MIPE 4.0 Collection Against Ewings Sarcoma (TC32) (AID 1259256). Note: nearly all actives have a fitted effect of over 45% in size. Note: potency is the fitted concentration of half-maximal effect. The gist of the method: as §2
Assay [10] can be described thus: Identifying Small Molecule Inhibitors of Pancreatic Cancer Stem Cells (SN12C, Adherent) (AID 1259358).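 Note: cell survival measured after 48 h of compound exposure.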 The essentials: (§3)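 Cytotoxicity read by CellTiter-Glo luminescence after 48 h compound exposure at 37C; percent activity scaled between DMSO-treated cells and cell-free wells. Spheroid formats used cells pre-formed 14 days in stem cell media on hydrogel.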
Assay [11] is described as follows: Identifying Small Molecule Inhibitors of Pancreatic Cancer Stem Cells (SN12C, Spheroid) (AID 1259360).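 Note: 100% = DMSO-treated cells and 0% = wells without cells.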 Particulars: Potency: SN12C spheroid viability. The gist of the method:
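Pre-formed 14-day tumor spheroids or adherent cells dosed and incubated 48 h, 37C, 5% CO2. Viability assessed by CellTiter-Glo.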

Assay [12] can be described thus: P-glycoprotein substrates identified in KB-3-1 adenocarcinoma cell line, qHTS therapeutic library screen (AID 1346986). Note: nearly all actives have a fitted effect of over 60% in size. The essentials: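 Cells seeded 500/well in DMEM/10% FCS; compounds pinned in dose-response; 72 h incubation; CellTiter-Glo added, 5 min, luminescence. KB-8-5-11 run ±tariquidar to test reversal of P-gp resistance.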
Assay [13] can be described thus: qHTS assay to identify small molecule inhibitors of chordoma cells - UCH-1 (AID 1259355). Note: % is set by controls: 0 for no effect and ±100 for the full control effect; nearly all actives have a fitted effect of over 55% in size. The gist of the method: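 Seed 800 cells per well; incubate overnight at 37 C, 5% CO2. Add test compounds (15 concentrations), then the auranofin–topoisomerase-agent combination. Incubate 48hr, add CellTiter-Glo, wait 30min, read luminescence.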
Assay [14] in a line: qHTS assay to identify small molecule inhibitors of chordoma cells - UCH-2 (AID 1259356). Note: % is set by controls: 0 for no effect and ±100 for the full control effect.
Assay [15] is described as follows: qHTS Screen of the MIPE 4.0 Collection Against Ewings Sarcoma (RDES) (AID 1259252). Note: nearly all actives have a fitted effect of over 35% in size. Note: potency is the fitted concentration of half-maximal effect. The essentials:
as §2

A short description of assay [16]: Identifying Small Molecule Inhibitors of Pancreatic Cancer Stem Cells (A278, Adherent) (AID 1259361).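 Note: 100% = DMSO-treated cells and 0% = cell-free media-only wells; nearly all actives have a fitted effect of over 35% in size.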 The gist of the method:
as §3

We go through nine compounds from PubChem BioAssay (NCATS).

Records with an inconclusive call do not appear. Activity calls are given as the source filed them. Unless noted, calls come from the whole dose curve; as a rule, active = well fitted curve in the direction sought with a large enough effect; inconclusive = small, poorly fitted or top-dose-only effect, or another doubt; inactive = no such curve, though single readings can be large; an effect the other way counts as inactive or inconclusive.

For the compound `CCOC(=O)C(C)Oc1cccc2c(=O)n(CC(=O)Nc3ccc4c(c3)OCCO4)ccc12` (stereo not given), the parasite growth remaining, % of DMSO control (lower = more inhibition) in [1] worked out at 92.5%. The parasite growth, % of control (lower = inhibition) in assay [2] turned out to be 81.6%. The compound also came in with a growth, % of control in assay [3] of 96%. In addition, in assay [4], the viability (% of control) was determined as 88%. Besides, the Potency entry in assay [5], in [6], in [7], in assay [10], in [11] and in assay [12] was “inactive” in each case. For the same compound, the values for the Potency in [8] and in assay [9] were 2.64 µM (active) and 3.32 µM (active), respectively.
Consider `O=C(O)c1cn(-c2ccc(F)cc2)c2cc(N3CCNCC3)c(F)cc2c1=O`, for which, in assay [1], the parasite growth remaining, % of DMSO control (lower = more inhibition) was 67.2%. In addition, in assay [2], the parasite growth, % of control (lower = inhibition) was determined as 50.7%. Moreover, the growth, % of control in [3] came to 208%. Also, in [4], the viability (% of control) stood at 79.5%. For the same compound, the Potency entry in assay [5], in assay [6], in assay [9], in assay [13] and in assay [14] was “inactive” throughout.
Take `COc1cc(OC)c(C(=O)CCCN2CCCC2)c(OC)c1`: the parasite growth remaining, % of DMSO control (lower = more inhibition) in assay [1] stood at 120%. For the same compound, the parasite growth, % of control (lower = inhibition) in [2] was 38.2%. Moreover, the growth, % of control in assay [3] came to 75.7%. Also, the viability (% of control) in [4] was determined as 101%. The Potency result in assay [5], in assay [6], in assay [15], in assay [7], in assay [8] and in assay [9] was “inactive” in each case. Also, the Potency result in assay [13] and in [14] was “inactive” throughout.
In the case of `CCCc1cc(=O)[nH]c(=S)[nH]1`, in assay [1], the parasite growth remaining, % of DMSO control (lower = more inhibition) amounted to 93.3%. The parasite growth, % of control (lower = inhibition) in assay [2] stood at 78.2%. The compound further returned a growth, % of control in assay [3] of 103%. Moreover, the viability (% of control) in [4] came to 14.9%. Also, the Potency result in assay [5], in [6], in assay [15], in assay [7], in [13] and in assay [14] was “inactive” each time. The Potency entry in assay [12] was “inactive”.
For the compound `O=C1NC(=O)C(c2ccccc2[N+](=O)[O-])=C1Nc1ccc(O)c(Cl)c1`, in assay [1], the parasite growth remaining, % of DMSO control (lower = more inhibition) came out at 87.1%. Besides, the parasite growth, % of control (lower = inhibition) in [2] is 106%. Further, the growth, % of control in [3] was 125%. Besides, the viability (% of control) in assay [4] is 36.6%. Also, the Potency in [5] and in assay [15] was 20.9 µM (active) in each case. The Potency result in assay [6] and in [12] was “inactive” in each case.
As for `Cc1c(C(=O)NN2CCCCC2)nn(-c2ccc(Cl)cc2Cl)c1-c1ccc(Cl)cc1`, the parasite growth remaining, % of DMSO control (lower = more inhibition) in assay [1] was found to be 8.4%. In addition, the parasite growth, % of control (lower = inhibition) in assay [2] is 17.7%. The same compound displayed a growth, % of control in [3] of 8.97%. Also, the viability (% of control) in assay [4] turned out to be 13.1%. The Potency entry in [5], in assay [6] and in [14] was “inactive” each time. Besides, the results for the Potency in [7], in assay [8] and in [9] were 23.5 µM (active), 26.4 µM (active) and 26.4 µM (active), respectively.
For `Clc1ccc(C(Cn2ccnc2)OCc2ccc(Sc3ccccc3)cc2)c(Cl)c1` (stereo not given), in assay [1], the parasite growth remaining, % of DMSO control (lower = more inhibition) worked out at 6.46%. For the same compound, the parasite growth, % of control (lower = inhibition) in [2] came to 18.3%. The compound further came in with a growth, % of control in assay [3] of 9.13%. Also, the viability (% of control) in assay [4] worked out at 100%. In addition, the Potency entry in [5] and in [6] was “inactive” each time.
Regarding `O=C(NOCC1CC1)c1ccc(F)c(F)c1Nc1ccc(I)cc1Cl`, the parasite growth remaining, % of DMSO control (lower = more inhibition) in assay [1] turned out to be 91.6%. In addition, in assay [2], the parasite growth, % of control (lower = inhibition) worked out at 56.1%. In assay [3], this compound displayed a growth, % of control of 63.7%. Besides, the viability (% of control) in [4] turned out to be 7.67%. The Potency result in assay [5] and in assay [6] was “inactive” in each case. Moreover, the results for the Potency in [15], in assay [7] and in assay [9] were 20.9 µM (active), 20.9 µM (active) and 16.6 µM (active), respectively.
`C[C@@H](N)C1CCC(C(=O)Nc2ccncc2)CC1` (stereo not given in full): the parasite growth remaining, % of DMSO control (lower = more inhibition) in assay [1] was 91.5%. Further, the parasite growth, % of control (lower = inhibition) in assay [2] was 78.9%. In [3], this compound registered a growth, % of control of 72.6%. Moreover, the viability (% of control) in assay [4] was 79.9%. In addition, the Potency result in assay [5], in [6], in [7], in [8], in [9] and in assay [10] was “inactive” in each case. In addition, the Potency entry in assay [11] is “inactive”. The Potency in assay [15] was 18.7 µM (active). In assay [16], the IC50 (viability decrease) entry is “inactive”.
